Shown are actives, neighbours in structure and some others; about 5.7% of the full set was active somewhere.
AHR activator = human AHR activation. P35869. hit rate 2.5% among 320,000. AHR-responsive luciferase reporter cells, luminescence. activation, % at 5 µM; in the data active means activation above about 47%
Target sequence (P35869 whole entry, looked up): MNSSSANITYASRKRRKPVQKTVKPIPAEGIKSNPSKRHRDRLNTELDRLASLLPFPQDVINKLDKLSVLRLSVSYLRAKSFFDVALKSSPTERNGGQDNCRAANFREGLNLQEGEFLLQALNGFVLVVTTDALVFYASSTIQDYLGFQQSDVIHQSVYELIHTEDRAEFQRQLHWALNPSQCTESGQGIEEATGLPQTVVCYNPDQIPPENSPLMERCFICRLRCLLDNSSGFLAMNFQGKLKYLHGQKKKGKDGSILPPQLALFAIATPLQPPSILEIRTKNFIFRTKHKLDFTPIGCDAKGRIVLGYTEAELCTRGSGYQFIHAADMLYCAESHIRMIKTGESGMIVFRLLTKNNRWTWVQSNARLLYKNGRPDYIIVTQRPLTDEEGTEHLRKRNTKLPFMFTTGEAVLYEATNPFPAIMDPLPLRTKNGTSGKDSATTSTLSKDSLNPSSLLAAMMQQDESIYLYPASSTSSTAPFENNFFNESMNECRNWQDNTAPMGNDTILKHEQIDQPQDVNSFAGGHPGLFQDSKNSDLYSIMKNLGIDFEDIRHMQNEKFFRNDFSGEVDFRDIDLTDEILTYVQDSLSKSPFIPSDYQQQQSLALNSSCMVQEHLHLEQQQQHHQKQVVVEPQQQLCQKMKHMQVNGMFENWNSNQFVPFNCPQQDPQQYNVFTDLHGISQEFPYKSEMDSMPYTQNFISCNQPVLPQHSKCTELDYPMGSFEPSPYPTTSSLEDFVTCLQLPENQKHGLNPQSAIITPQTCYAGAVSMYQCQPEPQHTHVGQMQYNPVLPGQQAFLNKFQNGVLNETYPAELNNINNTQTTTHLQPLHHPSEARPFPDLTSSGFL
DAX1 inh-1 = DAX1 (NR0B1) inhibition, primary screen; hit rate 1.1% among 370,000; inhibition, % at 6.8 µM; HEK293T StAR-luciferase reporter, SF-1/DAX-1 repression relief;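 active means inhibition above the mean over all tested compounds plus 3 SD, cut at about 3.6% in these data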;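 further: higher inhibition means more luminescence from relief of DAX-1 repression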
hgDAF-12 ag = hgDAF-12 agonism, primary luciferase screen; HEK293 GAL4-hgDAF12 UAS-luciferase reporter, agonist luminescence; normalized to butyrate control; activation, % at 6.8 µM; hit rate 1.8% among 370,000;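 active means activation above a cutoff set at the mean of all screened compounds plus 3 SD, cut at about 10% in these data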
hcDAF-12 act = activates DAF-12 receptor from parasite H. contortus; hit rate 1.4% among 370,000; HEK293 hcDAF-12 lit1-tk-luc reporter, luminescence; 0% DMSO, 100% Δ7-dafachronic acid; activation, % at 6.8 µM;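 active means activation above the mean of all tested compounds plus 3 SD, cut at about 5.5% in these data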
DAX1 inh-2 = inhibitors of human orphan nuclear receptor DAX1 (NR0B1); HEK293 Gal4-DAX1 luciferase reporter, luminescence; P51843; inhibition, % at 6.75 µM; hit rate 0.99% among 340,000;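 active means inhibition above the mean over all tested compounds plus 3 SD, cut at about 4.2% in these data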;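 further: inhibition shows as a rise in luminescence from relieved DAX1 repression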
ssDAF12 agonist = S. stercoralis DAF-12 activation, primary screen. HEK293 ssDAF-12/GRIP1 lit1-tk-luc reporter, luminescence; % of 3 µM dafachronic acid response. activation, % at 6.8 µM. hit rate 1% among 370,000. AID 652126;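 active means activation above the mean over all tested compounds plus 3 SD, cut at about 0.9% in these data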
Large screens that a line does not name were inactive.

Cc1cc(=O)c2ccccc2n1Cc1ccccc1	AHR activator 57
Cc1csc(Sc2ccc(C(=O)OCC(=O)Nc3ccc(F)cc3[N+](=O)[O-])cc2[N+](=O)[O-])n1	DAX1 inh-2 6.5
COC(=O)c1ccc(Oc2nc3c(c(=O)n(C)c(=O)n3C)n2CCC(C)C)cc1	none
Cc1ccc2nc(-c3ccccc3O)c(Nc3ccc4c(c3)OCCO4)n2c1	none
CCOC(=O)N1CCN(C(=O)c2cc(-c3ccc(OCC)cc3)nc3ccccc23)CC1	hgDAF-12 ag 12
C=CCn1c(=O)[nH]c2nc3cc(N=CN(C)C)c(C)cc3nc2c1=O	AHR activator 68
COC(=O)C1=C(C)N(Cc2cccc(C(F)(F)F)c2)C(=NCc2ccc3c(c2)OCO3)NC1c1cccc(Cl)c1 (stereo not drawn)	none (no result: AHR activator, DAX1 inh-2)
Cc1csc2ncc(C(=O)NCCC(c3ccccc3)c3ccccc3)c(=O)n12	none
Cc1ccc(C(=O)NC2CCN(CC(=O)NCc3cccs3)CC2)cc1	none
CC(=O)N(C(C)=O)c1nc(-c2ccccc2)cn1/N=C/c1cccc([N+](=O)[O-])c1	AHR activator 49
c1ccc(Oc2ccc(-c3ccn[nH]3)cc2)cc1	DAX1 inh-2 4.6
O=Cc1ccc(C(=O)OCC(=O)NCCC2=CCCCC2)cc1	none
O=C(CN(Cc1ccccc1)C(=O)c1csnn1)NCc1ccc2c(c1)OCO2	hcDAF-12 act 5.8
COc1cccc(NC(=O)Nc2ccc(C)c(Cl)c2)c1	hgDAF-12 ag 13.1
O=C(NCc1ccc2c(c1)OCO2)OCc1ccccc1	DAX1 inh-1 4.0 (no result: AHR activator, DAX1 inh-2)
COC(=O)c1cc(OC)c(OC)cc1NCC(=O)Nc1ccc(OC)c(OC)c1	AHR activator 72
O=C(NCc1csc(-c2cccs2)n1)c1cccc(Cl)c1	DAX1 inh-2 4.4
O=[N+]([O-])c1cc(-c2cnc3ccccc3n2)ccc1Cl	none
Cc1cccc2c1cnn2C(=O)Nc1ccccc1Cl	hcDAF-12 act 5.8
C(/C=C/c1ccccn1)=C\c1ccccc1	DAX1 inh-2 5.0
Cc1ccc(CNC(=O)CCS(=O)(=O)Cc2ccc(C)cc2)cc1	none
COc1cc([N+](=O)[O-])cc(/C=N/NC(=O)Cn2nccc2C)c1O	DAX1 inh-2 6.0
CCOC(=O)N1CCN(C(=O)CSc2nnc(Cn3c(=O)sc4ccccc43)n2C)CC1	none
COc1ccccc1Nc1nc(-c2cccnc2)cs1	hgDAF-12 ag 12, ssDAF12 agonist 1.2
COC(=O)c1ccc(N)c2c(N)ccc(C(=O)OC)c12	none (no result: AHR activator, DAX1 inh-2)
Cc1c(CC(=O)Nc2ccc(Cl)cc2)sc2ccc(Cl)cc12	DAX1 inh-2 6.4
Cc1nnc(SCC(=O)Nc2c(Cl)cccc2Cl)n(N)c1=O	none
CCN1C(=O)C(CC(=O)Nc2c(C)cccc2C)Nc2cc(S(=O)(=O)N(C)C)ccc21 (stereo not drawn)	none
CN(Cc1ccccc1F)C(=O)CNC(=O)Cc1cccc2ccccc12	none
COc1ccc(C(=O)/C=C2\C(=O)Nc3ccc(Br)cc32)cc1	none (no result: AHR activator)
CCCCN(CCCC)CCCNC(=O)Cn1cc(C)c(=O)[nH]c1=O	none (no result: AHR activator, DAX1 inh-2)
COC(C(=O)Nc1ccc(F)cc1F)c1ccccc1 (stereo not drawn)	DAX1 inh-2 4.2
Cc1ccc(N2CC(NS(=O)(=O)c3cccnc3)CC2=O)cc1C (stereo not drawn)	none
COc1cccc([C@@H]2Oc3ccc(OC)cc3C(=O)[C@H]2OC(=O)Nc2cc(OC)c(OC)c(OC)c2)c1	none (no result: DAX1 inh-1, hgDAF-12 ag, hcDAF-12 act, DAX1 inh-2, ssDAF12 agonist)
C=CCN1C[C@H](COC(=O)c2ccc(C)c(C)c2)Oc2cccc(F)c2S1(=O)=O	none (no result: AHR activator, DAX1 inh-2)
CN(C)Cc1c(C(C)(C)O)[nH]c2cc(C(F)(F)F)ccc12	none (no result: AHR activator, DAX1 inh-2)
O=C(N=C1SC2CS(=O)(=O)CC2N1c1ccc(F)cc1)C1CC1 (stereo not drawn)	none
O=C(O)c1ccc(Cl)cc1Nc1nc2cc(Cl)ccc2o1	AHR activator 58.6
CCCCn1c2ccc(F)cc2c2nnc(SCCN3CCCCC3)nc21	none (no result: AHR activator)
O=S(=O)(Nc1nc2ccccc2nc1N1CCN(c2ccccn2)CC1)c1ccc(Cl)cc1	none (no result: AHR activator)
O=C(NNc1nc2cc3c(cc2s1)OCO3)c1ccccc1	AHR activator 61
CCOc1ccc(C2CC(c3ccc(CC)cc3)Nc3nc(N)nn32)cc1 (stereo not drawn)	DAX1 inh-2 4.3
NC(=S)n1[nH]c(-c2ccc([N+](=O)[O-])cc2)c(N=Nc2cccc(Cl)c2)c1=O	none (no result: AHR activator)
CN1C(=O)/C(=C/c2ccccc2OCc2cccc(F)c2)N(C)C1=S	AHR activator 50.4

Screening data (PubChem)
